Assay: E. coli acrAB mutant growth effects, primary screen, E. coli filamentation inducers, strain DRC39, OD650, 48 h (AID 1179);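 note: screen aims at cell division blockers that make cells filament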
Settings: E. coli DRC39 delta-acrAB growth, higher = more signal, called active from +8 up or from −8 down

z-score, inactive:
COc1ccc([Si](C)(C)[C@@H]2[C@@H](CCO)O[C@]3(C(=O)N(Cc4ccccc4)c4ccc(N5C(=O)c6cccc7cccc5c67)cc43)[C@H]2C)cc1 1.45
COc1cccc(C)c1NC(=O)O[C@H]1[C@H](OC(=O)Nc2ccc3c(c2)OCO3)[C@@H](OC(=O)Nc2ccc3c(c2)OCO3)[C@@H](OC)O[C@@H]1CO -0.1
Cc1cc(C)c(C(O)C2C=CC3C(=O)N(c4ccccc4)C(=O)C3N2Nc2ccccc2F)c(C)c1 (stereo not given) -0.439
CCCC1(C(=O)OC)C=C2C(=C(C)C(=O)C2C)CN1 (stereo not given) 0.0101
O=C(NCCN1CCOCC1)[C@@H]1c2ccccc2C(=O)N(Cc2ccccc2Cl)[C@H]1c1ccc(CO)cc1 0.865
C=C(/C(=C/C[C@H](OC(C)=O)c1ccc(CO)o1)c1cnc2ccccc2c1)C(C)C -0.219
CCOC(=O)C[C@H]1[C@H](OC(=O)Cc2ccc3c(c2)OCO3)[C@@H](NC(=O)c2ccc3ccccc3n2)c2cc(OCCCO)ccc2N1C(=O)c1ccc2ccccc2n1 1.57
[N-]=[N+]=Nc1ccccc1C[C@]1(C(=O)NCCN2CCOCC2)COC(c2ccc(OCCCO)cc2)=N1 0.361
COc1ccc(CCNC(=O)[C@@H]2c3ccccc3C(=O)N(C3CCCCC3)[C@H]2c2ccc(CO)cc2)cc1 -1.39
COCCOC(=O)N1C(=O)[C@@]2(c3ccccc31)[C@H](C(=O)NC[C@H](O)c1ccccc1)[C@H]1C(=O)O[C@H](c3ccccc3)[C@H](c3ccccc3)N1[C@@H]2c1ccc(O)cc1 -0.803

Source: PubChem BioAssay
